NR3A LBD binder – NR3A (human) ligand-binding domain modulation. NR3A LBD differential scanning fluorimetry, Tm shift; 0% = protein alone, 100% = glycine-bound protein. Tm shift relative to glycine control, % at 25 µM. actives 2.5% (n = 340,000);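 active means melting temperature shift of at least 10% of the positive control shift, at one fixed dose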
dFosB activator – mouse delta FosB homodimer activation; P13346; purified delta FosB, TAMRA-CDK5 oligo fluorescence polarization; percent of positive-control signal above neutral wells; activation, % at 25 µM; actives 0.99% (n = 340,000); AID 493131;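 active means mean activation above about 17%, with every replicate also reaching it, limit read from the data, passing the limit was not always enough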
TPT1 inhibitor – C. albicans TPT1 enzyme inhibition | recombinant caTPT1, FP RNA substrate dephosphorylation | AID 1962 | inhibition, % at 5 µM | actives 0.81% (n = 300,000);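 active means inhibition above the mean of all tested compounds plus 3 SD, set per screening campaign, cut at about 24% in these data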;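 further: plate controls were DMSO alone for no effect and ferristatin control at 100 nM for full effect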
Rpn11 inh – blocks the human proteasome subunit Rpn11. O00487. human 26S proteasome, Ub4-pepOG fluorescence polarization; 20S core pre-blocked with epoxomicin. inhibition, % at 20 µM. actives 0.59% (n = 360,000). AID 588493;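 active means inhibition at 20 µM, scaled to each plate's controls, above about 33%, limit read from the data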
Target sequence (O00487 whole entry, looked up): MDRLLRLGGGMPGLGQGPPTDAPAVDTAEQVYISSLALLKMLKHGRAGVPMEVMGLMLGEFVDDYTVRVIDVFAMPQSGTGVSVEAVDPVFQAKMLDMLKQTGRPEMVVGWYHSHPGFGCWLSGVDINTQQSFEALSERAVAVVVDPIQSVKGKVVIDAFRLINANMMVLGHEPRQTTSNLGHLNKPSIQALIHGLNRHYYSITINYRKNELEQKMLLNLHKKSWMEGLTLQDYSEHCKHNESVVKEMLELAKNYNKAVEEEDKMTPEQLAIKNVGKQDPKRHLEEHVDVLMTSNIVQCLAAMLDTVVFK
EBNA-1 inhibitor – blocks EBNA-1 binding to DNA. inhibition, % at 14.8 µM. actives 0.34% (n = 300,000). EBNA-1 DNA binding, fluorescence polarization; in the data active means inhibition above about 28%
ZTA counter – ZTA (EBV) inhibition in EBNA-1 counter-screen. P03206. ZTA-DNA binding, fluorescence polarization. inhibition, % at 11 µM. actives 0.15% (n = 320,000); in the data active means inhibition above about 33%
Target sequence (P03206 whole entry, looked up): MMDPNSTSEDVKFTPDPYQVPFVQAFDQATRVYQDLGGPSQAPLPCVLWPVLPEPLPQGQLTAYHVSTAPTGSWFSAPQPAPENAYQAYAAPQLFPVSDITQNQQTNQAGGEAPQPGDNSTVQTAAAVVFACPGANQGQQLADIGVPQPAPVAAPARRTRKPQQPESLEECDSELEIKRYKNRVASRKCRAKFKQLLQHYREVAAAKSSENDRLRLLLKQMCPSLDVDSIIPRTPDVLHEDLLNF
Active calls of the source: *; ? = inconclusive; . = no result shown; + = active, no number. Most compounds without a hit are left out; they make up all but 4.5% or so of the library.

SMILES	NR3A LBD binder	dFosB activator	TPT1 inhibitor	Rpn11 inh	EBNA-1 inhibitor	ZTA counter
Cc1ccc(S(=O)(=O)N(C)CC(=O)NCCCn2nc(C)cc2C)cc1	13*	-2	.	1	.	.
Nc1ccc2nc(-c3cccc(-c4nc5ccc(N)cc5[nH]4)n3)[nH]c2c1	-6	?	7	1	5	-22
Cc1ccc(-c2cc(-c3ccccc3Cl)[nH]n2)c(O)c1	12*	-2	3	-1	7	3
CCc1ccc(OCC(=O)NC(NC(=S)Nc2ccccc2C)C(Cl)(Cl)Cl)cc1 (stereo not given)	15*	3	-3	2	0	-3
CCOC(=O)N1CCN(C(=O)c2cc(COc3c(F)cccc3F)on2)CC1	1	-4	-2	7	1	-3
CCOC(=O)CN(C(=O)CSc1nnc2c(n1)[nH]c1ccc(F)cc12)c1ccccc1	-10	7	-2	-3	-8	-22
CS(=O)(=O)c1ccc(Cl)c(NC(=O)COC(=O)COc2ccc3c(c2)CCC3)c1	.	-6	-2	-1	-7	-5
COc1ccc(NS(=O)(=O)c2cccc(NC(=O)CCC(=O)c3ccc(Cl)cc3)c2)cc1	26*	-6	5	8	-1	3
CCOc1ccc(Nc2cc(Nc3ccccc3OCC)nc(C=C(C#N)C#N)n2)cc1	1	-3	-1	8	-1	7
Nc1ccc(C(=O)Nc2ccc(NC(=O)c3ccco3)c(O)c2)cc1	22*	-3	0	7	-10	4
c1cc2ccc3ccc(CN4CCOCC4)c4ccc(c1)c2c34	2	31*	-3	-2	0	-6
CC1=C(C(=O)N(C)C)CC(CC(=O)NCC2CCCCC2)C(=O)N1Cc1ccccc1 (stereo not given)	.	.	.	-4	.	.
COc1ccccc1/C=C/C(=O)Nc1cccc(C(C)=O)c1	21*	-22	-2	1	-4	9
Cc1ccccc1OCc1nc(-c2ccc(NC(=O)c3cccs3)cc2)no1	20*	5	-2	0	-1	-16
CCOC(=O)c1sc(=S)n(-c2cc(F)ccc2F)c1N	14*	-13	-2	8	-3	1
COc1ccc(Nc2nc(N3CCCCC3)c3ccccc3n2)cc1	1	3	-3	4	2	-13
CC1CCCN(C(=O)C2CCN(S(=O)(=O)c3cccc4nonc34)CC2)C1 (stereo not given)	1	-1	-1	-1	0	-7
COc1cccc(NC(=O)c2cc(=O)c3ccccc3o2)c1	0	6	1	8	-8	-3
COc1ccccc1Cn1c(=S)[nH]c2cc(C(=O)NCC3CCCO3)ccc2c1=O (stereo not given)	-1	8	-1	-4	1	8
O=C(/C=C/c1ccc(Br)cc1)c1ccc(NC2=NCCCS2)cc1	-7	20*	2	13	5	-5
COc1ccc(/C=N/NC(=O)c2ccc(O)cc2O)cc1CSc1ccccn1	21*	6	2	-16	9	11
CCCN1C(=O)c2cccc3c(N4CCCCC4)ccc(c23)C1=O	-1	4	15	-23	-1	-4
CC(Sc1nc2c(c(=O)[nH]1)CCCC2)C(=O)Nc1ccccc1C#N (stereo not given)	1	-3	1	-3	-2	5
Cc1ccc2c(C)c(C)c(=O)n(C)c2c1	11*	-1	.	-2	.	.
Cc1nnsc1SCCNC(=O)Nc1ccc(Cl)cc1	28*	-5	4	0	-6	-1
SMILES	NR3A LBD binder	dFosB activator	TPT1 inhibitor	Rpn11 inh	EBNA-1 inhibitor	ZTA counter
COc1ccccc1-n1cnnc1SCC(=O)Nc1cccc(S(N)(=O)=O)c1	-1	0	-1	1	6	-16
O=C(O)c1cccc(S(=O)(=O)Nc2ccccc2-c2ccccc2)c1	-2	1	-3	4	-4	-6
COc1ccc(CNC(=O)c2cc(=O)c3cc(C)ccc3o2)cc1	3	17*	-2	4	2	-12
COc1ccc(/C(C)=N/N=C(\C)c2ccc(OC)cc2OC)c(OC)c1	12*	-4	0	1	-2	-18
CC(OC(=O)c1cccs1)C(=O)NCc1cccs1 (stereo not given)	0	-2	-10	-11	6	12
CN(C)n1cnc2ccsc2c1=O	-1	4	-2	1	2	7
O=C(Nc1ccc(N2CCCC2)c(S(=O)(=O)Nc2cccc(C(F)(F)F)c2)c1)c1cccs1	30*	-8	-2	-3	-4	-2
COc1ccc(S(=O)(=O)NC2CCSc3ccccc32)cc1OC (stereo not given)	-2	-7	2	5	0	-3
Cc1cc2nc3n(c2cc1C)CC1CC(C(=O)NCCc2cccs2)N(C)C31 (stereo not given)	13*	7	-1	-9	1	6
C/C(=N\Nc1ccc(F)cc1)c1ccc(N2CCOCC2)c(F)c1	-2	-7	1	-3	9	12
O=C(N/N=C/c1cc([N+](=O)[O-])ccc1O)c1cccc(NC(=O)c2cccc(Cl)c2)c1	5	57*	2	4	-3	2
Cc1ccc(NC(=O)CCC(=O)N/N=C/c2ccc(O)cc2O)cc1	4	0	-1	-3	-10	-1
COc1cccc(C(=O)N2CCCc3ccccc32)c1OC	.	.	.	-2	.	.
O=C(NCCN1CCCCC1)/C(=C/c1ccco1)NC(=O)c1ccccc1	-2	-1	-4	-3	-15	-13
Cn1c(SCC(=O)Nc2sccc2C(N)=O)nc2ccccc2c1=O	35*	-5	.	-2	.	.
OC(c1cccc(Cl)c1)c1nc(-c2cccc3cccnc23)cs1 (stereo not given)	.	.	.	-2	.	.
O=C(Cn1nnc2ccccc21)Nc1ccc(Cl)cn1	-2	-5	2	8	5	-1
C=CCn1c(SC(C)C(=O)NCc2ccc3c(c2)OCO3)nc2scc(-c3ccccc3)c2c1=O (stereo not given)	0	11	0	7	-5	-2
N=C1S/C(=C\c2cn[nH]c2-c2ccc(F)cc2)C(=O)N1c1ccccc1F	6	0	0	28	5	-9
COc1cccc(/C=N/n2c(-c3cc(C)[nH]n3)n[nH]c2=S)c1O	-1	-7	0	0	9	3
COc1cccc(NCc2cc(=O)oc3cc(-c4ccccc4)c(O)cc23)c1	28*	-5	-1	-9	10	4
CCCCCCOc1ccc(N2C(=O)CC(S/C(N)=N/N=C(\C)c3cccs3)C2=O)cc1 (stereo not given)	9	-8	-1	-3	7	2
COc1ccc2nc(-c3ccccc3)[nH]c2c1	-6	-1	3	-23	9	5

Screening data (PubChem)
